In all, about 340,000 compounds went through this assay and about 990 (0.29%) were called active. The full list was thinned out, with actives kept by preference. A number with no mark means an inactive call. No stated cut-off is given here; in the data, active means activation above about 18%; inactive means the rest.
The compounds below were run against Mu-type opioid receptor (Homo sapiens) + Delta-type opioid receptor (Homo sapiens) (UniProt P35372+P41143) (assay: agonists of OPRM1-OPRD1 heterodimerization, primary screen, cell-based, luminescence (AID 504326;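 further: 0% = vehicle-treated cells and 100% = reference agonist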)). Conditions: cells, at 9.3 µM, stronger effect = higher value.
Mu-type opioid receptor (Homo sapiens) + Delta-type opioid receptor (Homo sapiens), sequence (P35372 whole entry, looked up): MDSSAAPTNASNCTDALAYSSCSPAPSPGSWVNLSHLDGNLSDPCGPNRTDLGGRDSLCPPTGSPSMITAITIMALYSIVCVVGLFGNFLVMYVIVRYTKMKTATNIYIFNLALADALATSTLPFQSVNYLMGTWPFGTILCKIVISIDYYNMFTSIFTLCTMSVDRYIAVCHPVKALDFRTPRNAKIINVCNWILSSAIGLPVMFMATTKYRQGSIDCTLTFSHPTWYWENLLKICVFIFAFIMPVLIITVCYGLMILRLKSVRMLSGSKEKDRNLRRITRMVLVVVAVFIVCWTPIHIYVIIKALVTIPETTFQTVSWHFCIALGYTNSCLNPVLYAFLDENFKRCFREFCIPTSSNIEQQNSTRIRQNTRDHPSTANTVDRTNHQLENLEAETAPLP
Mu-type opioid receptor (Homo sapiens) + Delta-type opioid receptor (Homo sapiens), sequence (P41143 whole entry, looked up): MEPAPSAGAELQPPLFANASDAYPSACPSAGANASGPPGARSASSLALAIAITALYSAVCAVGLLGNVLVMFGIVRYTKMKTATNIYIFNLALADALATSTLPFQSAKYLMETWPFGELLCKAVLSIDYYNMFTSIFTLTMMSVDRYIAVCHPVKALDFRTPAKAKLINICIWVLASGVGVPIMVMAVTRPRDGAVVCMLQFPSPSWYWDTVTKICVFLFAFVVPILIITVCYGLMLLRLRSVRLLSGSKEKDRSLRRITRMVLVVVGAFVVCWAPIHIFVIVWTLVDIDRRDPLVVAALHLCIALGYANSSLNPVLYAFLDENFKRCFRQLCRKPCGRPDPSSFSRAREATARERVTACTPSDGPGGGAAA

SMILES	activation
C=CCOc1ccc(/C=C/C(=O)OC(C)C(=O)Nc2ccc(NC(C)=O)cc2)cc1 (configuration not stated)	-0.11%
CCOC(=O)C1(CC2CCCCO2)CCN(Cc2nc(-c3cccs3)oc2C)CC1 (configuration not stated)	45.6% (active)
CC1CCCCC12NC(=O)N(CC(=O)OCC(=O)NCc1ccc(F)cc1)C2=O (configuration not stated)	-0.67%
Nc1c(Cl)cc(S(N)(=O)=O)cc1S(N)(=O)=O	-5.23%
O=C(Cc1ccc(S(=O)(=O)N2CCOCC2)s1)N1CCN(c2ccc(C(F)(F)F)cc2[N+](=O)[O-])CC1	-0.92%
CN(CC(=O)Nc1ccc(Cl)cc1)C(=O)c1ccc(COc2ccccc2)cc1	22.2% (active)
COc1ccc(C(=O)Nc2cc(C)ccc2NC(=O)COc2ccccc2)cc1	0.51%
Cc1ccc(Nc2nc(Cl)c(C=O)s2)cc1	4.48%
COC(=O)C1=C(O)/C(=C/c2ccc(OCC(=O)Nc3ccccc3)cc2)N=C1C	-3.18%
Cc1ccc(OCC(=O)Nc2ccc(NC(=O)c3cccs3)cc2)c(C)c1	19.7% (active)
O=C(NCc1ccccn1)c1cnc2sccn2c1=O	-2.49%
COc1ccc(CNC(=O)c2cc(C(=O)C3CC3)c[nH]2)cc1	-1.28%
Cc1cc(C)cc(C(=O)N(CCc2ccccc2)C2=CC3CCC(C2)N3C)c1 (configuration not stated)	104% (active)
O=C(CC(c1ccccc1)c1ccccc1)NCC(O)c1ccc([N+](=O)[O-])cc1 (configuration not stated)	2.4%
O=[N+]([O-])c1ccc(N2CCSCC2)cc1O	0.34%
CC(OC(=O)c1ccc([N+](=O)[O-])cc1)C(=O)NCC1CCCCC1 (configuration not stated)	0.26%
CCOC(=O)c1c(C)[nH]c2c1-c1ccccc1C(=O)C2=O	22.6% (active)
COc1cccc(NC(C)=[N+](C)CCNS(=O)(=O)c2ccc(Cl)cc2)c1	-2.81%
COC(=O)CCCC1=CC2=C(c3ccccc3)C(=O)C(C)(OC(=O)C3CCCC3)C(=O)C2=CN1c1ccc(OC)cc1 (configuration not stated)	-1.53%
CN(C)CCNC(=O)Cc1ccc([N+](=O)[O-])cc1	-3.71%
COc1ccc(-n2nnnc2CNC(=O)c2ccc3ccccc3c2)cc1	-0.36%
CC(C)(C)c1nnc2sc(SCC(O)=C(C#N)c3nc4ccccc4[nH]3)nn2c1=O	-3.45%

SMILES	activation
CC(C)(C)OC(=O)CNC(=O)c1[nH]cnc1C(=O)N[C@@H](Cc1ccccc1)C(=O)OCc1ccccc1	14.2%
CN1C(CC(=O)Nc2ccc(Br)cc2)c2ccccc2CC1(C)C (configuration not stated)	77.8% (active)
CCOc1ccc(OCC)c(-c2c(=O)n(OCc3ccc(Cl)cc3)c3ccccc3[n+]2[O-])c1	-0.14%
CNC(=O)NC(=O)C(C)N1CCN(C/C=C/c2ccccc2)CC1 (configuration not stated)	0.24%
CCc1nc2ccccc2c(C(=O)OC2CCCCC2=O)c1C (configuration not stated)	-2.96%
O=C(N1CCOCC1)N(Cc1ccccc1)c1ccccn1	-1.92%
N#C/C(=C(/O)Cc1cccc2ccccc12)c1nc2ccccc2s1	-0.06%
C=C(C)COc1ccc(-c2ncncc2-c2ccc(OC)cc2)c(O)c1	0.28%
COc1ccc(C2Nc3ccccc3C(=O)N2Cc2ccccc2)cc1Cn1nnc2ccccc21 (configuration not stated)	15.1%
CNC(=O)c1[nH]cnc1C(=O)N[C@@H](CC(C)C)C(=O)OC(C)(C)C	0.92%
CCC(C(=O)OCC(=O)Nc1ccc(C(=O)Nc2ccc(OC)cc2)cc1)c1ccccc1 (configuration not stated)	19.4% (active)
O=C(/C=C/c1cnc2ccccc2n1)NC1CCCCCC1	-1.86%
O=C1CC[C@H](O)CCN1[C@H](CSc1ccc(Br)cc1)Cc1ccccc1	-1.02%
CC(C)CC(=O)N=C1SC2CS(=O)(=O)CC2N1CCc1ccccc1 (configuration not stated)	-2.17%
COc1cc(/C=N/NC(=O)Cc2ccccc2)cc(OC)c1OC	-1.52%
CS(=O)(=O)N(C(=O)NC(=O)NC1CCS(=O)(=O)C1)C1CCCCC1 (configuration not stated)	1.27%
CCc1ccc(N(CC(=O)NCc2cccnc2)S(=O)(=O)c2ccccc2)cc1	-1.13%
CN(C)C(CNC(=O)c1ccc(S(=O)(=O)NCc2ccco2)cc1)c1ccccc1 (configuration not stated)	20.7% (active)
COc1ccc(/C=C/C(=O)Nc2ccc(C34CC5CC(CC(O)(C5)C3)C4)cc2)cc1OC	3.53%
CC(c1cccnc1)N(CCN(C)C)C(=O)Nc1ccc(Cl)c(Cl)c1 (configuration not stated)	35.5% (active)
Cc1cc(NC(=O)c2cc3ccccc3o2)no1	-2.3%
CC(NC(=O)C(C)(C)C)C(c1cccs1)N1CCN(Cc2ccccc2)CC1 (configuration not stated)	-1.34%

SMILES	activation
COc1ccccc1C(=O)COC(=O)COc1ccc(C#N)cc1	-3.44%
CCN1CCC2(CC1)N=C(c1ccc(F)cc1)C(=S)N2C(=O)c1ccc(C)cc1	13.8%
CN(C(=O)c1ccc(NC(=O)Cc2cccc(NC(=O)C3CCN(C(=O)c4ccccc4)CC3)c2)cc1)C1CC1	-0.88%
Cc1ccc(C)c(S(=O)(=O)Nc2cccc(-n3cnnn3)c2)c1	-2.5%
Cc1cccc(N2CCN(C(=O)c3ccccc3NC(=O)C3CCCCC3C(=O)O)CC2)c1 (configuration not stated)	-1.68%
CCc1ccc(NC(=O)CS(=O)CC(=O)N2CCN(c3ccccc3F)CC2)cc1 (configuration not stated)	-0.39%
Cc1ccc(CNC(=O)[C@@H](NC(=O)Cc2ccccc2)C(C)C)cc1	2.39%
O=C(CC(NC(=O)c1ccccc1)c1ccccc1)Nc1ccc(F)c(F)c1 (configuration not stated)	1.24%
CCCN1Cc2cccc(C(=O)NCc3ccccc3)c2C1=O	-0.19%
CCc1ccc(NC(=O)COC(=O)c2cccs2)cc1	0.52%
O=C(CSc1nc2ccccc2[nH]1)N/N=C/C=C\c1ccccc1[N+](=O)[O-]	-1.78%
Cc1ccc(CN2C(=O)N/C(=C/c3cc(C)n(-c4ccccn4)c3C)C2=O)cc1	-1.23%
COc1ccc(-n2nnnc2-c2nc3ccccc3s2)cc1	20.4% (active)
OCC1(Cc2ccccc2)CCN(Cc2cc3ccccc3o2)CC1	0.65%
CCN(CC)C(=O)CC1(c2ccccc2OC)CCOC(C(C)C)C1 (configuration not stated)	-2.63%
CCNC(=S)N1CCN(c2ncccn2)CC1	-2.13%
Cc1ccc2cccc(O)c2[n+]1[O-]	4.35%
FC(F)(F)c1ccc2nnc(-c3c(Cl)cccc3Cl)n2c1	-0.01%
CSc1n[nH]c(=S)n1N	-1.24%
COc1ccc(C(CCN(Cc2ccc(OC)c(OC)c2)C(=O)CCl)c2ccccc2)cc1 (configuration not stated)	91.3% (active)
CC1=NNC(=O)C1CCC(=O)N/N=C\c1ccc(Cl)c(Cl)c1 (configuration not stated)	-0.87%
Cc1cccc(OCC(=O)Nc2ccccc2F)c1	-3.72%

SMILES	activation
N#C/C(=C(/O)COC(=O)COc1ccc(Cl)cc1)c1nc2ccccc2[nH]1	24.4% (active)
C[C@H]1CC[C@]2(O[C@@H](CCO)C[C@@H](O)[C@@H]2O)O1	3.63%
C#CC(CCN1CCCCC1)(OC)c1ccccc1 (configuration not stated)	-1.1%
O=C(NCc1cn2ccsc2n1)Nc1ccc(Cl)cc1	30.4% (active)
Cc1ccc(C)c(N(CC(=O)NCc2ccco2)C(=O)CCC(=O)Nc2ccccn2)c1	-3.72%
Cc1ccc(C2C(C#N)C(C#N)N3CCCN23)cc1 (configuration not stated)	0.61%
Cc1c(NC(=O)C(C)OC(=O)c2c3c(nc4ccccc24)CCC(C)C3)c(=O)n(-c2ccccc2)n1C (configuration not stated)	-2.46%
C=C(C)COc1ccc(-c2nc(N)ncc2-c2ccccc2OC)c(O)c1	5.76%
COc1cc2c(cc1OC)CC1(CCCCC1)N=C2	-3.02%
COc1ccc(CSc2nnnn2-c2ccc(C(=O)O)cc2)cc1	-1.43%
CC(=O)N1CCN(C(=O)C2(NC(=O)Nc3ccc(C)cc3)CCCCC2)CC1	-2.72%
COc1ccc(C2Nc3ccccc3C(=O)N2c2ccc(F)cc2)cc1Cn1nnc2ccccc21 (configuration not stated)	29.4% (active)
C[C@H]1CCC(=O)N([C@H](CSc2ccccc2)Cc2ccccc2)CC1	2.5%
CN(CC(=O)NCCc1ccccc1)S(=O)(=O)c1cnc[nH]1	-1.45%
O=C(CCl)N(Cc1cccc([N+](=O)[O-])c1)c1cccc(Cl)c1	31.3% (active)
CCCC(=O)NC(C)C(c1cccs1)N1CCN(c2ccccc2)CC1 (configuration not stated)	25.9% (active)
COc1cc(C(=O)OCC(=O)NC23CC4CC(CC(C4)C2)C3)cc(OC)c1OC	-1.44%
O=C(NC1CCC(O)CC1)c1ccc(S(=O)(=O)NCc2ccco2)cc1 (configuration not stated)	-2.16%
c1ccc(-c2ccccc2OCCN2CCCCC2)cc1	-3.6%
CN1CCN(NC(=O)Nc2ccc(Br)cc2)CC1	-3.59%
CC(NC(=O)c1ccccc1)C(=O)Nc1ccccc1 (configuration not stated)	-3.96%
